HIV Env fusion: inhibitors of HIV-1 Env-driven cell-cell fusion, primary screen, HeLa-JRFL effector, CEM21 target cells, luciferase | AID 651610, 2012 | hit rate 1.1% among 360,000 | inhibition, % at 12.3 µM;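 active = mean replicate inhibition score of at least 50 and every replicate individually at or above 50; inconclusive = only one of the two criteria met; inactive = mean below 50 and not all replicates reaching 50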
CFTR F508del cor: F508del CFTR correction, initial screen, CFBE line, single point | CFBE cells, YFP halide quenching; stimulated with forskolin plus potentiator P3; % fluorescence drop versus neutral controls | activity (quench increase), % at 7.58 µM | hit rate 0.36% among 350,000 | AID 720511, 2013;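 active = mean added fluorescence quench of at least 8% versus neutral control, with both replicates also reaching 8%; inconclusive = only one of the mean or replicate conditions met; inactive = mean below 8% and not both replicates reaching 8%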;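 note: cells transiently co-express mutant CFTR-F508del with the halide-sensitive YFP; corrector assay measuring rescue of mutant channel to the surface after 24 h compound exposure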
FXN GAA850 act: FXN promoter activators, primary screen, cell-based, luciferase luminescence, HEK293 lucGAA850; HEK293 lucGAA850 FXN promoter luciferase reporter, 24 h; percent of 10 µM SAHA response; hit rate 0.56% among 360,000; activation, % at 6 µM; AID 540364, 2011;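 active = activation above the average of all compounds screened plus 3 SD, cutoff fixed separately per campaign, cut at about 7.5% in these data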
EWS-Fli inh: EWS/Fli-driven NR0B1 reporter inhibitors, primary screen, A673 cells, NR0B1 luciferase, luminescence, MLPCN library | viability-normalised | inhibition, % at 12.6 µM | hit rate 0.67% among 350,000;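 active = mean inhibition of at least 50% after viability correction, with every replicate also passing that limit; inconclusive = mean reaches 50% but only one of two replicates passes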;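 note: firefly luciferase signal divided by Alamar Blue viability fluorescence both relative to DMSO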
PAX8 reporter: inhibitors of PAX8-driven TPO luciferase reporter, primary screen, RMG-I cells, single concentration; inhibition, % at 12.6 µM; SteadyGlo, 24 h; hit rate 1.2% among 360,000;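 active = mean replicate inhibition at least 60% with every replicate also reaching 60%; inconclusive = only one of the two criteria is met; inactive = mean below 60% and not all replicates reaching 60%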;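 note: luciferase light reporting Pax8 driven TPO promoter activity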
Large screens that a line does not name were inactive. Only some compounds are listed: those with a hit (about 2.5% of all), similar ones and a draw of the others.

COc1ccc(Cn2c(=O)[nH]c3cc(C(=O)N4CCN(Cc5ccccc5)CC4)ccc3c2=O)cc1	HIV Env fusion 24 (no result: CFTR F508del cor, EWS-Fli inh)
C[C@H](NC(=O)[C@@H]1N[C@@H]2c3ccc(C4=CCCCC4)c(=O)n3C[C@@H]2[C@H]1CO)c1ccccc1	none (no result: HIV Env fusion, FXN GAA850 act, PAX8 reporter)
Cc1ccccc1-c1ccc([C@H]2[C@@H](CO)N3CCCCN(C(=O)Nc4cccc(F)c4)C[C@H]23)cc1	EWS-Fli inh 67, PAX8 reporter 100 (no result: HIV Env fusion, FXN GAA850 act)
COc1ccc2c3c([nH]c2c1)[C@@H](CO)N(Cc1ccccc1F)CC31CCN(C(=O)C2CCCC2)CC1	none (no result: HIV Env fusion, FXN GAA850 act)
Cc1ccc(S(=O)(=O)n2cc(C=O)c3ccccc32)cc1	none
CS(=O)(=O)N1CCCCC1c1cc(C(=O)Nc2cccc3c2CCCC3)no1 (centres undefined)	none
N#C[C@@H]1[C@@H](c2ccc(C#CC3CCCC3)cc2)[C@H](CO)N1C(=O)Nc1ccc(F)cc1	none (no result: FXN GAA850 act)
O=[N+]([O-])c1ccc(Sc2cccc[n+]2[O-])c2nonc12	CFTR F508del cor 45, EWS-Fli inh 56, PAX8 reporter 102
CC(NCC(O)COCCC12CC3CC(CC(C3)C1)C2)c1ccccc1 (centres undefined)	HIV Env fusion 73, PAX8 reporter inconclusive
OC[C@@H]1CN(Cc2ccccc2)C[C@H](n2cnc3c(NCc4ccc(F)cc4)ncnc32)O1	none
C[C@@H]1CN([C@@H](C)CO)C(=O)c2cc(NC(=O)NC3CCCCC3)ccc2O[C@@H](C)CCCCO[C@@H]1CN(C)C(=O)CCCN(C)C	none (no result: FXN GAA850 act)
Cc1ccc(/C=C/C(=O)Nc2ccc([N+](=O)[O-])cc2)o1	none (no result: HIV Env fusion, PAX8 reporter)
Cc1cc(C(=O)N2CC=C(c3ccccc3)CC2)c2ccccc2n1	CFTR F508del cor 9.9, EWS-Fli inh 72.0
C=C1C2(C(=O)Nc3ccc(SC(F)F)cc3)CCC(C2)C1(C)C (centres undefined)	PAX8 reporter 98 (no result: HIV Env fusion)
Cc1cccc(C)c1NC(=O)NCc1ccco1	none
Nc1ccc2c(c1)C(=O)N(c1cccc3ccccc13)C2=O	none
COc1ccc(CCNC(=O)c2cc(C(=O)c3cc(Cl)ccc3O)cn(CCc3ccc(OC)cc3)c2=O)cc1	PAX8 reporter 80 (no result: CFTR F508del cor, EWS-Fli inh)
COc1cccc(-n2nc(C(N)=O)c(O)cc2=O)c1	none
COc1ccc(S(=O)(=O)NNC(=O)C2Cc3c(ccc4ccccc34)O2)cc1 (centres undefined)	HIV Env fusion 85 (no result: CFTR F508del cor, EWS-Fli inh)
O=C1NCCN(Cc2cccc(Oc3ccccc3)c2)C1CC(=O)N1CCCCC1 (centres undefined)	HIV Env fusion 71.7
C[C@H]1CN([C@@H](C)CO)C(=O)Cc2cc(NC(=O)Nc3ccccc3)ccc2O[C@H]1CN(C)C(=O)Nc1ccc2c(c1)OCO2	none (no result: FXN GAA850 act)
COc1cccc(F)c1C(C[N+](=O)[O-])c1c(N)n(C)c(=O)n(C)c1=O (centres undefined)	PAX8 reporter 99.9
CN(C[C@H](Cc1ccccc1)N(C[C@H](Cc1ccccc1)N(CC1(c2ccccc2)CC1)N=O)N=O)N=O	HIV Env fusion 98
Cc1cc(-c2ccccc2)n(-c2cc(N/N=C/c3ccccc3O)ncn2)n1	PAX8 reporter 71.1 (no result: CFTR F508del cor, EWS-Fli inh)
CCCn1c(NC(=O)c2cccc(S(=O)(=O)N3CCCC3)c2)nc2ccccc21	HIV Env fusion 132.4, PAX8 reporter 73.8 (no result: CFTR F508del cor, EWS-Fli inh)
COCCn1c(=S)[nH]c2cc(C(=O)N3CCc4ccccc43)ccc2c1=O	HIV Env fusion 80 (no result: CFTR F508del cor, EWS-Fli inh, PAX8 reporter)
C[C@H]1CN([C@@H](C)CO)S(=O)(=O)c2ccc(-c3cncnc3)cc2O[C@@H]1CN(C)C(=O)Cc1ccccc1	none (no result: FXN GAA850 act)
O=C(Nc1nc(-c2ccccn2)cs1)c1cc(Cl)ccc1[N+](=O)[O-]	PAX8 reporter 80.5
COc1ccc(CN2C(C)C3C(C)=CC2C2C(=O)N(C)C(=O)C32)cc1 (centres undefined)	none (no result: FXN GAA850 act)
C[C@@H]1CN([C@H](C)CO)C(=O)c2cc(NC(=O)Nc3ccc(C(F)(F)F)cc3)ccc2O[C@@H](C)CCCCO[C@@H]1CN(C)C(=O)NC1CCCCC1	PAX8 reporter 86 (no result: FXN GAA850 act)
O=C(C[C@@H]1CC[C@@H]2[C@H](COC[C@@H](O)CN2Cc2ccc3c(c2)OCO3)O1)Nc1ccc(-c2ccccc2)cc1	PAX8 reporter inconclusive (no result: FXN GAA850 act)

Assay outcomes (PubChem)
